Active and inactive are the calls of the source. Where a call stands in place of a potency, no number is given. The call rests on the fitted dose curve; in most records, active means well fitted curve in the direction sought with a large enough effect in the repeat runs; inconclusive means weak or mixed curves; inactive means flat fitted curve, though single readings scatter.
Test: qHTS assay to test for compound auto fluorescence at 590 nm (red) in HEK293 cells (AID 720679)
Details: red autofluorescence 540/590 nm; series mostly up to 91.3 µM
Text: National Center for Advancing Translational Sciences [NCATS]
NIH Chemical Genomics Center [NCGC]
U.S. Environmental Protection Agency [EPA]
National Institutes of Environmental Health Sciences [NIEHS]
National Toxicology Program [NTP]
U.S. Food and Drug Administration [FDA]
Compound auto fluorescence often interferes with screening of the compound library against various biological targets and signaling pathways. Some of these compounds may have fluorophoric properties. Such properties may interfere with the assay outputs resulting in false positives and/or negatives. To decrease such complications and ensure the compound activities are relevant in terms of biological response, the Tox21 10K compound library was screened for auto fluorescence.
From the fluorophores used as reporter signals in our screening assays, the auto fluorescence equivalencies of compounds against three fluorophores have been evaluated: Triamterene, Fluorescein and Rose Bengal sodium for blue, green and red fluorescence, respectively. The fluorescence intensities were measured using Excitation/Emission wavelengths at 405/460nm, 485/535nm and 540/590nm for blue, green and red labels, respectively. This assay includes the red fluorescence data.
Tox21 Assay Protocol Summary:
2,000 HEK293 cells in 5 uL of culture medium containing 10% dialyzed FBS per well were dispensed into black wall/clear bottom 1536-well plates using a Multidrop Combi Dispenser (Thermo Scientific). The assay plates were incubated for 4-5 hr at 37C to allow cell attachment to the well bottom, followed by the transfer of 23 nL compound or DMSO vehicle by a pintool work station (Kalypsys, San Diego, CA). After the assay plates were incubated overnight at 37C and 5% CO2, fluorescence intensities in the assay plates were measured by an Envision (PerkinElmer, Shelton, CT) plate reader using three labels for measuring blue, green and red fluorescence at […] 460, 535 and 590nm respectively.

Structure (SMILES) | Potency
Nc1ccc(Nc2ccccc2)cc1 | inactive
Clc1nc(Cl)c(Cl)c(Cl)c1Cl | inactive
Cc1ccc(C)c(O)c1C | inactive
Cn1cnc([N+](=O)[O-])c1Sc1ncnc2nc[nH]c12 | inactive
COc1ccccc1/C=C/C=O | inactive
O=Cc1ccccc1O | inactive
CC(CCC(=O)O)(c1ccc(O)cc1)c1ccc(O)cc1 | inactive
C[C@]12CC[C@H]3[C@@H](CCC4=CC(=O)CC[C@@]43C)[C@@H]1CC[C@@H]2C(=O)CO | inactive
Cc1c(OCC(F)(F)F)ccnc1CS(=O)c1nc2ccccc2[nH]1 (stereo not given) | inactive
Cc1ncc[nH]1 | inactive
Nc1ncnc2nc[nH]c12 | inactive
O=C(/C=C/C=C/c1ccc2c(c1)OCO2)N1CCCCC1 | inactive
C#C[C@]1(O)CC[C@H]2[C@@H]3CCc4cc(OC)ccc4[C@H]3CC[C@@]21C | inactive
C[C@]12CCC(=O)C=C1CC[C@@H]1[C@@H]2C(=O)C[C@@]2(C)[C@H]1CC[C@]2(O)C(=O)CO | inactive
COc1c(Cl)c(Cl)c(Cl)c(Cl)c1Cl | inactive
CN(C)CCN(Cc1cccs1)c1ccccn1 | inactive
Cc1[nH]c(=O)c(C#N)cc1-c1ccncc1 | inactive
COc1ccc(OC)c(C(O)CNC(=O)CN)c1 (stereo not given) | inactive
CC(=O)CC/C=C(\C)CCC=C(C)C | inactive
CC(=O)C1(C)CC2=C(CCCC2(C)C)CC1C (stereo not given) | inactive

Structure (SMILES) | Potency
Nc1ccc(S(=O)(=O)Nc2cnc3ccccc3n2)cc1 | inactive
COC(=O)Nc1nc2ccc(S(=O)c3ccccc3)cc2[nH]1 (stereo not given) | inactive
Nc1ccccc1N | inactive
O=[N+]([O-])c1ccc2c(c1)Cc1ccccc1-2 | inactive
O=C1c2cccc(O)c2C(=O)c2c(O)cccc21 | inactive
O=C(O)c1ccccc1Nc1cccc(C(F)(F)F)c1 | inactive
CC(C)=CCC/C(C)=C\CO | inactive
CN(C)C(=N)N=C(N)N | inactive
Cc1ccc(C(=O)c2cc(O)c(O)c([N+](=O)[O-])c2)cc1 | inactive
CCCCCCCCCC(=O)OC | inactive
OC[C@H]1O[C@@H]2O[C@H]3[C@H](O)[C@@H](O)[C@@H](O[C@H]4[C@H](O)[C@@H](O)[C@@H](O[C@H]5[C@H](O)[C@@H](O)[C@@H](O[C@H]6[C@H](O)[C@@H](O)[C@@H](O[C@H]7[C@H](O)[C@@H](O)[C@@H](O[C@H]8[C@H](O)[C@@H](O)[C@@H](O[C@H]1[C@H](O)[C@H]2O)O[C@@H]8CO)O[C@@H]7CO)O[C@@H]6CO)O[C@@H]5CO)O[C@@H]4CO)O[C@@H]3CO | inactive
CC(=O)O[C@]1(C(C)=O)CC[C@H]2[C@@H]3C=C(Cl)C4=CC(=O)[C@@H]5C[C@@H]5[C@]4(C)[C@H]3CC[C@@]21C | inactive
CC1=CC2C3CC(C=C3C)C2C1 (stereo not given) | inactive
CCCCOCCOCCO | inactive
COC(=O)CCC(=O)OC | inactive
OC1CCCCCCCCCCC1 | inactive
CCOCCOCCO | inactive
CC(C)OC(=O)C(C)(C)Oc1ccc(C(=O)c2ccc(Cl)cc2)cc1 | inactive
CCCCc1oc2ccccc2c1C(=O)c1cc(I)c(OCCN(CC)CC)c(I)c1 | inactive
O=CCCCC=O | inactive
